# Data taken from the antibiotic and cytotoxicity screens of Wong et al. (2023).
# In all, about 39,000 compounds went through this assay and about 1,500 (3.8%) were called active. What follows is part of a selection rich in actives, with near analogues and random picks from the rest.
# Test system: HSkMC (human skeletal muscle cells)
# Assay: cytotoxicity call (relative viability < 0.9)
# Settings: 10 µM
row,Structure (SMILES),cytotoxicity call
1,C[C@H](CO)N1C[C@H](C)[C@@H](CN(C)Cc2ccc(C(=O)O)cc2)Oc2c(NC(=O)c3ccc(-c4nccs4)cc3)cccc2C1=O,inactive
2,C[C@@H]1CCCCO[C@H](CN(C)S(=O)(=O)c2cccs2)[C@H](C)CN([C@@H](C)CO)C(=O)c2cc(NC(=O)Nc3ccc(C(F)(F)F)cc3)ccc2O1,active
3,C[C@H]1CN([C@@H](C)CO)C(=O)c2cc(NC(=O)Nc3ccc(F)cc3)ccc2O[C@H]1CN(C)Cc1ccc(C(F)(F)F)cc1,inactive
4,Cc1ccc(S(=O)(=O)N(C)C[C@H]2Oc3ccc(NC(=O)C4CC4)cc3C(=O)N([C@H](C)CO)C[C@@H]2C)cc1,inactive
5,Cc1cccc(-n2cc(CN)cn2)c1,inactive
6,C[C@H]1CN([C@@H](C)CO)C(=O)c2cccc(NS(=O)(=O)c3ccc(Cl)cc3)c2O[C@@H]1CN(C)Cc1ccc(C(F)(F)F)cc1,inactive
7,C[C@H](CO)N1C[C@H](C)[C@@H](CN(C)S(=O)(=O)c2ccc(F)cc2)Oc2ccc(NC(=O)Nc3cccc4ccccc34)cc2C1=O,inactive
8,Cc1cnc2c(c1NCCN(C)C)c(=O)n(C)c(=O)n2C,inactive
9,C[C@H](CO)N1C[C@H](C)[C@H](CN(C)Cc2ccc3c(c2)OCO3)Oc2c(NC(=O)Nc3ccc(C(F)(F)F)cc3)cccc2C1=O,inactive
10,C[C@H]1CN([C@@H](C)CO)S(=O)(=O)c2ccc(-c3ccc(C(=O)N(C)C)cc3)cc2O[C@@H]1CN(C)C(=O)C1CC1,inactive
11,C[C@@H]1CN([C@@H](C)CO)C(=O)c2cc(NS(=O)(=O)c3ccc(Cl)cc3)ccc2O[C@H]1CN(C)Cc1ccc(-c2ccccc2)cc1,active
12,COc1ccc(NC(=O)N(C)C[C@@H]2OCCCC[C@H](C)Oc3ccc(NC(=O)Nc4ccc(C(F)(F)F)cc4)cc3C(=O)N([C@H](C)CO)C[C@@H]2C)cc1,inactive
13,Cc1ccc(S(=O)(=O)N2C[C@H](O)COC[C@@H]3O[C@H](CC(=O)NCCN4CCCCC4)CC[C@H]32)cc1,inactive
14,C[C@H](CO)N1C[C@H](C)[C@H](CN(C)S(=O)(=O)c2ccc(Cl)cc2)Oc2ccc(NC(=O)CCCN(C)C)cc2CC1=O,inactive
15,Cc1noc(C)c1S(=O)(=O)Nc1ccc2c(c1)CC(=O)N([C@H](C)CO)C[C@H](C)[C@@H](CN(C)S(=O)(=O)c1cn(C)cn1)O2,inactive
16,COc1ccc2c3c([nH]c2c1)[C@H](CO)N(Cc1ccc(cc1)Cl)C[C@]13CCN(CC1)Cc1ccccc1,active
17,Cc1ncc(NC(=O)c2cccc(C(F)(F)F)c2)cc1-c1cnc(OC2CCOCC2)c(N2CCOCC2)c1,inactive
18,C[C@@H]1CN([C@@H](C)CO)C(=O)c2cc(NC(=O)Nc3ccc4c(c3)OCO4)ccc2O[C@@H]1CN(C)Cc1ccc(C(F)(F)F)cc1,inactive
19,Cc1ccc(S(=O)(=O)Nc2ccc3c(c2)CC(=O)N([C@H](C)CO)C[C@H](C)[C@H](CN(C)Cc2ccc(Cl)c(Cl)c2)O3)cc1,active
20,COc1ccc(S(=O)(=O)N(C)C[C@H]2OCCCC[C@H](C)Oc3ccc(NC(=O)C4CCCCC4)cc3C(=O)N([C@H](C)CO)C[C@H]2C)cc1,inactive
21,COc1ccc(S(=O)(=O)Nc2cccc3c2O[C@@H](CN(C)Cc2ccncc2)[C@H](C)CN([C@@H](C)CO)C3=O)cc1,inactive
22,C[C@@H]1CN([C@H](C)CO)C(=O)c2cc(NS(=O)(=O)c3cn(C)cn3)ccc2O[C@@H]1CN(C)C(=O)Nc1ccc2c(c1)OCO2,inactive
23,C[C@H](CO)N1C[C@H](C)[C@H](CN(C)S(=O)(=O)c2ccccc2)Oc2ccc(NC(=O)CCN3CCOCC3)cc2CC1=O,inactive

row,Structure (SMILES),cytotoxicity call
1,C[C@@H]1CN([C@@H](C)CO)C(=O)c2cccc(NC(=O)Nc3ccc(C(F)(F)F)cc3)c2O[C@H]1CN(C)S(=O)(=O)c1ccc(Cl)cc1,inactive
2,C[C@@H]1CN([C@@H](C)CO)S(=O)(=O)c2ccc(-c3ccccc3F)cc2O[C@H]1CN(C)Cc1cncnc1,inactive
3,C=CC[C@H](CC(=O)N[C@@H](CO)Cc1ccccc1)C(=O)N[C@@H](COC(=O)[C@@H](CC=C)Cc1ccc(F)cc1)Cc1c[nH]c2ccccc12,inactive
4,COc1ccc(S(=O)(=O)Nc2ccc3c(c2)C(=O)N([C@H](C)CO)C[C@@H](C)[C@H](CN(C)S(C)(=O)=O)O3)cc1,inactive
5,C[C@@H]1CN([C@@H](C)CO)C(=O)c2cccc(NC(=O)c3ccncc3)c2O[C@@H]1CN(C)S(=O)(=O)c1cccs1,inactive
6,CS(=O)(=O)Nc1ccc2c(c1)[C@@H]1C[C@H](CC(=O)NCc3ccc(-c4ccccc4)cc3)O[C@H](CO)[C@@H]1O2,inactive
7,C[C@@H]1CN([C@@H](C)CO)C(=O)c2cc(NC(=O)Cc3cn(C)c4ccccc34)ccc2O[C@@H]1CN(C)Cc1ccc(C(F)(F)F)cc1,inactive
8,CC(C)CC#Cc1ccc2c(c1)O[C@H](CN(C)C(=O)c1ccccn1)[C@@H](C)CN([C@H](C)CO)S2(=O)=O,inactive
9,COc1ccc(CN(C)C[C@H]2Oc3ccc(NC(=O)Nc4ccc(C(F)(F)F)cc4)cc3C(=O)N([C@@H](C)CO)C[C@H]2C)cc1,active
10,Cc1noc(C)c1NC(=O)Nc1ccc2c(c1)C(=O)N([C@@H](C)CO)C[C@H](C)[C@H](CN(C)C(=O)Nc1ccc(F)cc1)OCCCC[C@H](C)O2,inactive
11,COc1cccc(NC(=O)N2C[C@@H](O)COC[C@@H]3O[C@@H](CC(=O)NCc4ccccc4F)CC[C@H]32)c1,inactive
12,C[C@H](CO)N1C[C@H](C)[C@@H](CN(C)C(=O)Nc2ccc3c(c2)OCO3)Oc2c(NC(=O)C3CC3)cccc2C1=O,inactive
13,C[C@@H]1CN([C@@H](C)CO)C(=O)Cc2cc(NC(=O)Nc3cccc4ccccc34)ccc2O[C@@H]1CN(C)C(=O)Nc1ccc(C(F)(F)F)cc1,active
14,C[C@@H]1CN([C@H](C)CO)C(=O)c2cccc(NC(=O)C3CC3)c2O[C@H]1CN(C)S(=O)(=O)c1ccc(Cl)cc1,inactive
15,C[C@@H]1CN([C@H](C)CO)C(=O)c2cc(C#CCN(C)C)cnc2O[C@@H]1CN(C)C(=O)c1ccc2c(c1)OCO2,inactive
16,Cc1ccc(S(=O)(=O)Nc2ccc3c(c2)C(=O)N([C@H](C)CO)C[C@@H](C)[C@@H](CN(C)C(=O)Nc2cccc4ccccc24)O3)cc1,inactive
17,CCc1cc(=O)oc2c(C)c(O[C@@H]3O[C@H](CO)[C@@H](O)[C@H](O)[C@H]3O)ccc12,active
18,Cn1nnnc1SCC(=O)Nc1ncccn1,inactive
19,C[C@@H]1CCCCO[C@H](CN(C)S(=O)(=O)c2cccs2)[C@@H](C)CN([C@@H](C)CO)C(=O)c2cc(NC(=O)Nc3ccc(C(F)(F)F)cc3)ccc2O1,active
20,C[C@H]1CN([C@@H](C)CO)C(=O)Cc2cc(NC(=O)NC3CCCCC3)ccc2O[C@@H]1CN(C)C(=O)Nc1ccc(C(F)(F)F)cc1,inactive
21,Cc1ccc2sc(C(=O)O)cc2c1,inactive
22,CC(C)NC(=O)N(C)C[C@@H]1OCCCC[C@H](C)Oc2ccc(NC(=O)Nc3ccc(C(F)(F)F)cc3)cc2C(=O)N([C@@H](C)CO)C[C@@H]1C,active
